Compound activity deposited in PubChem BioAssay by National Center for Advancing Translational Sciences (NCATS).
BAZ2B inh: inhibitors of human BAZ2B bromodomain | Potency, µM (doses to about 114 µM), hits mostly inhibitors | 360,000 compounds, 4.4% hits | AlphaScreen BAZ2B-H3K14Ac peptide displacement | Q9UIF8; further: nearly all actives have a fitted effect of over 60% in size
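In this displacement format the biotinylated H3(5-23) peptide acetylated at Lys14 serves as ligand at 50 nM, with BAZ2B at 50 nM in PBS pH 7.4 containing 0.01% Tween-20. Donor and acceptor beads are 10 ug/mL final.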
PLK1 PBD inh: blocks phosphopeptide binding to human PLK1 polo-box domain | Plk1 PBD binding of FITC phosphopeptide, fluorescence polarization | AID 720504 | 360,000 compounds, 2.8% hits | P53350 | Potency, µM, usual class: inhibitors; further: series mostly up to about 57 µM; nearly all actives have a fitted effect of over 65% in size
G9a block: blocks human histone lysine methyltransferase G9a. 350,000 compounds, 8.8% hits. G9a H3K9 monomethylation, AlphaScreen, 2 h. Potency, µM (top dose mostly 102 µM), hits mostly inhibitors. AID 504332; further: nearly all actives have a fitted effect of over 75% in size
Target sequence (Q96KQ7 913-1193 limits assumed): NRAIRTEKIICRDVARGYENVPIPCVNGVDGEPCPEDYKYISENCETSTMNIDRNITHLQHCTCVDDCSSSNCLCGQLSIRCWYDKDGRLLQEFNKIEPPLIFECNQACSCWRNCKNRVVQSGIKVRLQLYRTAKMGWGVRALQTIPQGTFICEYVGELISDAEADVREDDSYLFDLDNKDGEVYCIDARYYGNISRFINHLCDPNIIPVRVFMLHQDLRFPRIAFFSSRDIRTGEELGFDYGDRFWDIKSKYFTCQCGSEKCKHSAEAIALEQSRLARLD
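Quantitative HTS format: methyltransferase activity on a biotin-tagged H3K9 peptide is measured by AlphaScreen, using a rabbit anti-monomethyl-H3K9 antibody with streptavidin donor and anti-IgG acceptor beads. Final levels are 20 nM enzyme, 500 nM peptide, 20 uM SAM; 2 h RT.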
HP1b binding inh: inhibitors of HP1-beta chromodomain binding to methylated histone tails; P83916; AlphaScreen HP1-beta / biotin-H3K9me3 peptide binding; Potency, µM (top dose mostly 114 µM), hits mostly inhibitors; 390,000 compounds, 0.56% hits; further: nearly all actives have a fitted effect of over 70% in size
Target sequence (P83916 whole entry, looked up): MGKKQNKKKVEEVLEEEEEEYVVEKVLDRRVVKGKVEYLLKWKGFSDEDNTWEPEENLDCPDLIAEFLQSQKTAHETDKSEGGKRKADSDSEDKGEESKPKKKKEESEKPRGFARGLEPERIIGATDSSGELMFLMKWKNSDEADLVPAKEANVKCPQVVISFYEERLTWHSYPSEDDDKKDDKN
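AlphaScreen: HP1-beta (50 nM) preformed 30 min with biotin-H3(1-18)K9me3 peptide (50 nM) in PBS pH 7.4, 0.01% Tween-20. Compound added for 30 min at RT, then streptavidin donor/nickel chelate acceptor beads (10 ug/mL) for 30 min.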
JMJD2A Tudor inh: inhibitors of human JMJD2A Tudor domain. Potency, µM (titrated, usually from 114 µM), actives largely listed as inhibitors. 390,000 compounds, 4.4% hits. AlphaScreen JMJD2A-Tudor / H3K4me3 peptide binding. AID 504339; further: nearly all actives have a fitted effect of over 50% in size
PI5P4Ka inh: inhibitors of human PI5P4K alpha. max response, %. PI5P4Kalpha enzyme, ADP-Glo luminescence, 60 min; active compounds read low. P48426. 330,000 compounds, 1.2% hits; active means max response of -50% or lower; inconclusive means between -30% and -50%; inactive means -30% or higher; further: value at the top dose of about 77 µM
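Enzyme plus substrate dispensed, test compounds pinned in, then ATP (5 microM final) added. After 60 min at RT, ADP-Glo reagent 1 for 45 min and reagent 2 for 30 min preceded luminescence imaging.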
Numbers stand for hits; . = inactive; ? = inconclusive; / = not tested or not shown; ! = a repeat was not active; [ ] = remark or other dose. Rows were chosen to be rich in hits. Some 12% of all compounds tested hit in one or more screens of this group. Unless noted, the call rests on the fitted dose curve; in most records, active means well fitted curve in the direction sought with a large enough effect; inconclusive means small, poorly fitted or top-dose-only effect, or another doubt; inactive means no such curve, though single readings can be large; an effect the other way counts as inactive or inconclusive.

SMILES	BAZ2B inh	PLK1 PBD inh	G9a block	HP1b binding inh	JMJD2A Tudor inh	PI5P4Ka inh
COc1cc(C2c3cc4c(cc3CC3COC(=O)C32)OCO4)cc(OC)c1O (stereo unspecified)	/	.	/	.	89µM	.
O=C(NCCc1ccc(Cl)cc1)C(=O)NCC(c1cccs1)S(=O)(=O)c1cccs1 (stereo unspecified)	.	/	.	.	.	/
CCc1ccc(CNCCc2c[nH]c3ccccc23)cc1	.[0.457 µM]	.	?	?	35.5µM	.
CCC(=NCCO)c1c(O)n(C2CCCCC2)c(=O)[nH]c1=O	.	.	.	.	.	.
N#CC1(N2CCCCC2)CCCCC1	/	/	.[12.7 µM]	/	/	/
CCc1ccc(/C=C(/C#N)C(N)=S)cc1	?	7.5µM	8.9µM	?	.	.
N#CCCN	/	/	.	/	/	/
Cc1cc(/C=C2\C(=O)NC(=O)N(c3ccccc3F)C2=O)c(C)n1-c1cc(C(=O)O)cc(C(=O)O)c1	28.2µM	?	10µM	12.6µM	11.2µM	-78.1
NC(N)=NOCCC(N)C(=O)O (stereo unspecified)	/	/	30µM!	/	/	/
COC(=O)c1ccc(NS(=O)(=O)NC(=O)c2cn(C)c3ccccc23)cc1	?	.	79µM	.	.	.
C=CCN1C(=O)NC(=O)/C(=C/c2cccn2C)C1=O	.	29.9µM	50.1µM	.	.	?
Oc1ccc(CCN2CCCCC2)cc1	/	.	/	.	.	.
COc1ccc2c(c1)NP(=S)(Oc1ccccc1)N2 (stereo unspecified)	?	15µM	7.1µM	?	?	.
Oc1ccc2c3c1OC1C(O)CC[C@]4(O)C(C2)N(CC2CCC2)CC[C@]314 (stereo partly specified)	/	/	.[2.33 µM]	/	/	/
Cc1cc2c(C(F)(F)F)cc(=O)oc2c2c1NCCC2	.	.	/	.	.	/
CN1C(=O)N(C)C(=O)C2(Cc3cc([N+](=O)[O-])ccc3N3CCN(C(=O)c4ccccc4)CC32)C1=O (stereo unspecified)	.	.	.	.	.	.
Cc1ccc(CN2CCN(Cc3ccccc3F)CC2)cc1	22.4µM	.	12.6µM	?	20µM	.
O=c1[nH]c2ccccc2n1C1CCN(Cc2ccc(-c3[nH]c4cc5ncnc5cc4nc3-c3ccccc3)cc2)CC1	/	.	/	/	/	.
O=C(CCC(=O)N1CCOc2ccc(Cl)cc21)N1CCC2(CC1)OCCO2	.	.	/	.	.	.
Cc1ccc(NP(=O)(c2ccccc2)c2nc3ccccc3s2)cc1 (stereo unspecified)	.	.	25µM	.	.	.
CC(C)(O)C1C2OC(=O)C1[C@]1(O)CC3O[C@@]34C(=O)OC2[C@@]14C (stereo partly specified)	/	/	.[2.33 µM]	/	/	/
COc1cccc(-n2c(CN3CCOCC3)nc3ccc([N+](=O)[O-])cc3c2=O)c1	.	.	44.7µM	.	.	.
COc1cccc(CN2CCN(c3ccc(F)cc3)CC2)c1OC	/	.	/	/	/	.
C=CCn1c(O)c(C(CC)=NCc2cccnc2)c(=O)[nH]c1=O	.	.	.	.	.	.
O=c1[nH]c(=O)n(CCC2=CCCCC2)c(O)c1/C=N/Nc1ccccc1	.	.	3.5µM	.	.	.
Cc1nc2ccc(P(=O)(O)O)cc2s1	?	/	44.7µM	/	/	/
Cn1cccc1/C=C1/C(=O)NC(=O)N(Cc2ccc(F)cc2)C1=O	44.7µM	?	39.8µM	.	.	-65.4
Ic1ccccc1CN[C@@H]1C2CCN(CC2)[C@@H]1C(c1ccccc1)c1ccccc1	40µM	.	1.6µM	?	18µM	.
O=C(CSc1ccc(Cl)cc1)NC1=NN(c2ccccc2)C(=O)C1	?	.	.	.	?	?
NCC(O)c1cc(O)c(O)cc1F (stereo unspecified)	.	.	9.5µM!	?	10µM	.
